Bioassay records as filed in PubChem BioAssay.
L3MBTL1 inh: qHTS Assay for the Inhibitors of L3MBTL1. Lethal(3)malignant brain tumor-like protein 1 (Homo sapiens), Q9Y468. AlphaScreen L3MBTL1–H3K9me1 peptide binding. 0.66% of 230,000 active. Potency, µM (doses to about 57.1 µM), hits mostly inhibitors; also: nearly all actives have a fitted effect of over 60% in size
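AlphaScreen proximity signal between nickel-chelate acceptor and streptavidin donor beads (final 10 ug/mL) reports binding of 50 nM L3MBTL1 to 75 nM biotin-H3 K9me1 peptide; complex incubated with compounds 30 min at room temperature; cefsulodin titration as control.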
JMJD2A Tudor: qHTS Assay for Inhibitors of JMJD2A-Tudor Domain | Lysine-specific demethylase 4A (Homo sapiens), O75164 | AlphaScreen JMJD2A-Tudor / H3K4me3 peptide binding | Potency, µM (series often up to 114 µM), hits mostly inhibitors | 4.4% of 390,000 active; also: nearly all actives have a fitted effect of over 50% in size
BAZ2B block: qHTS Assay for Inhibitors of BAZ2B; Potency, µM (doses to about 114 µM), hits mostly inhibitors; 4.4% of 360,000 active; AlphaScreen BAZ2B-H3K14Ac peptide displacement; also: nearly all actives have a fitted effect of over 60% in size
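BAZ2B 50 nM plus b-H3(5-23)K14Ac 50 nM, PBS pH 7.4/0.01% Tween-20, 30 min RT; compound added (max 110 uM), 30 min RT; streptavidin donor/Ni-chelate acceptor beads 10 ug/mL final, 20 min dark; AlphaScreen read.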
HP1b chromo inh: HTS for Inhibitors of HP1-beta Chromodomain Interactions with Methylated Histone Tails. Potency, µM (series often up to 114 µM), usual class: inhibitors. AlphaScreen HP1-beta / biotin-H3K9me3 peptide binding. 0.56% of 390,000 active. Chromobox protein homolog 1 (Homo sapiens), P83916. AID 540317, 2011; also: nearly all actives have a fitted effect of over 70% in size
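HP1-beta protein (50 nM final) preincubated 30 min at room temperature with biotinylated H3(1-18)K9me3 peptide (50 nM) in PBS pH 7.4, 0.01% Tween-20, then compound added for 30 min. AlphaScreen streptavidin donor/nickel chelate acceptor beads (10 ug/mL final), 30 min dark, luminescence read.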
G9a inh: qHTS Assay for Inhibitors of Histone Lysine Methyltransferase G9a; AID 504332, 2011; 8.8% of 350,000 active; Histone-lysine N-methyltransferase EHMT2 (Homo sapiens), Q96KQ7; Potency, µM (top dose mostly 102 µM), usual class: inhibitors; G9a H3K9 monomethylation, AlphaScreen, 2 h; also: nearly all actives have a fitted effect of over 75% in size
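Step 1: enzyme (final 20 nM) with compound, 15 min RT. Step 2: substrate peptide 500 nM and SAM 20 uM, 2 h RT. Step 3: anti-H3K9me1 antibody and AlphaScreen beads, 10 min, then plate read.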
Sfp inh: qHTS Assay for Inhibitors of Bacillus subtilis Sfp phosphopantetheinyl transferase (PPTase). Biochemical Sfp PPTase activity, qHTS. Potency, µM, usual class: inhibitors. 3.5% of 310,000 active. AID 1490, 2009;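 also: the enzyme is Sfp with the accession as filed and its product quenches rhodamine fluorescence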
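Fluorescence-quenching assay with 15 nM Sfp, 5 uM rhodamine-CoA and 12.5 uM BHQ-2-labelled ybbR peptide in pH 7.6 Hepes/MgCl2 buffer. Enzyme was pre-incubated with compound for 15 min at room temperature. Rate was taken from the 30-min fluorescence change (525/598 nm).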
Of the large screens only hits and unclear results are named; the others gave an inactive call. Only some compounds are listed: those with a hit (about 12% of all), similar ones and a draw of the others. Calls follow the shape of the dose curve; as a rule, active = well fitted curve in the direction sought with a large enough effect; inconclusive = small, poorly fitted or top-dose-only effect, or another doubt; inactive = no such curve, though single readings can be large; an effect the other way counts as inactive or inconclusive.

COc1ccc(N=C2S/C(=C\c3ccc(N4CCOCC4)o3)C(=O)N2CCc2c[nH]c3ccccc23)cc1	BAZ2B block 40µM, G9a inh inconclusive, Sfp inh 4µM (no result: JMJD2A Tudor, HP1b chromo inh)
CC(C)Oc1cccc(-c2cc(C(=O)NC(=S)N(C)c3ccccc3C(=O)O)c3ccccc3n2)c1	HP1b chromo inh inconclusive, G9a inh 22.4µM
Cn1nnc2c(N3CCN(c4ccc(F)cc4)CC3)ncnc21	JMJD2A Tudor 40µM (no result: L3MBTL1 inh, Sfp inh)
C#Cc1ccc([C@@H]2C=C(C(=O)NCc3ccccc3)O[C@H](OCCCCO)C2)cc1	none (no result: L3MBTL1 inh, BAZ2B block, G9a inh, Sfp inh)
COCCN=C1N[C@@H](c2cccc(C(F)(F)F)c2)C(C(=O)OC)=C(C)N1Cc1ccccc1	JMJD2A Tudor inconclusive, G9a inh inconclusive
COc1ccccc1NS(=O)(=O)c1cc([N+](=O)[O-])ccc1N/N=C/c1sc(N2CCOCC2)nc1-c1ccccc1	BAZ2B block inconclusive, HP1b chromo inh inconclusive, G9a inh 39.8µM, Sfp inh inconclusive
CCc1ccccc1N(C)S(=O)(=O)c1ccc2[nH]cc(C(=O)O)c(=O)c2c1	BAZ2B block inconclusive, G9a inh 44.7µM
Cc1nc(NC(=O)c2ccccc2O)sc1C	none (no result: L3MBTL1 inh)
Cc1ccc(-c2nc3ccc(Cl)cn3c2Nc2ccc3c(c2)OCCO3)s1	none (no result: L3MBTL1 inh, BAZ2B block, Sfp inh)
Cc1ccc(-c2nc3ncccn3c2NC2CCCCC2)o1	G9a inh inconclusive, Sfp inh 44.7µM (no result: L3MBTL1 inh)
COc1ccc(Cc2noc(CN(C)CCc3ccccc3)n2)cc1OC	none (no result: G9a inh)
CCCCNC(=O)CC(NS(=O)(=O)c1ccc(C)cc1)c1ccco1 (configuration not stated)	none
CC(C)=NOCc1ccc(-c2cn([C@@H]3COC[C@H]3O)nn2)cc1	G9a inh 40µM (no result: JMJD2A Tudor, HP1b chromo inh)
O=C(CSc1n[nH]c(-c2ccccc2Cl)n1)N1CCN(c2ccccc2)CC1	none (no result: L3MBTL1 inh, Sfp inh)
CC(C)(C)c1cc(=O)[nH]c(SCc2ccccc2Cl)n1	none (no result: L3MBTL1 inh)
COc1ccc(/C=c2/sc3n(c2=O)C(c2ccccc2OC)C2=C(N=3)c3ccccc3CC2)cc1O (configuration not stated)	JMJD2A Tudor inconclusive, BAZ2B block inconclusive (no result: G9a inh)
COc1ccc(-c2nc3cnc(OC)nc3n(C3CC3)c2=O)cc1	none (no result: L3MBTL1 inh, JMJD2A Tudor, BAZ2B block, HP1b chromo inh)
CCOc1ccc2c(c1)n(CO)c(=S)n2CO	JMJD2A Tudor 79µM, G9a inh 2.2µM
C=CCn1c(O)c(N=NC(=O)CNC(=O)Cc2ccccc2)c2ccccc21	G9a inh inconclusive (no result: L3MBTL1 inh)
Cc1ccc(/C=N/Nc2nc3ccccc3s2)o1	JMJD2A Tudor inconclusive, BAZ2B block inconclusive, G9a inh inconclusive, Sfp inh inconclusive
C=CCn1c(C)cc(-c2csc(N)n2)c1C	JMJD2A Tudor 39.8µM, BAZ2B block 50.1µM, HP1b chromo inh inconclusive, G9a inh inconclusive, Sfp inh 39.8µM (no result: L3MBTL1 inh)
c1coc(-c2nc3nc4ccccc4nc3n2-c2ccc3c(c2)OCCO3)c1	none
Cc1cc(C)nc(SC2c3cccc4cccc(c34)C2NS(=O)(=O)c2ccccc2)n1 (configuration not stated)	none
Cc1ccc(SC2=NS(=O)(=O)c3ccccc32)c(C)c1	none (no result: L3MBTL1 inh, BAZ2B block, G9a inh, Sfp inh)
FC(F)(F)c1ccccc1NC(=S)Nc1ccccc1	G9a inh 50.1µM (no result: L3MBTL1 inh)
CC(C)(C)NC(=O)C1CCN(C(=O)c2ccco2)CC1	none (no result: L3MBTL1 inh)
CCCCCC#CCC#CCC#CCC#CCCCC(=O)O	L3MBTL1 inh inconclusive, BAZ2B block 3.98µM, G9a inh 10µM (no result: JMJD2A Tudor, HP1b chromo inh)
COc1ccc(CC(=O)NNC(=S)Nc2ccccc2)cc1Br	G9a inh inconclusive
O=C(CSc1nc(-c2ccccc2)c(-c2ccccc2)[nH]1)NCC1CCCO1 (configuration not stated)	BAZ2B block inconclusive, G9a inh 28µM (no result: L3MBTL1 inh)
O=C(c1ccc2c3c(cccc13)CC2)C1CCCN(C(=O)c2ccc(=O)[nH]c2)C1 (configuration not stated)	JMJD2A Tudor inconclusive, BAZ2B block inconclusive, Sfp inh 50µM (no result: G9a inh)
Oc1ccc(/C=N/Nc2ccnc3cc(Cl)ccc23)cc1O	BAZ2B block 40µM, G9a inh inconclusive, Sfp inh inconclusive (no result: L3MBTL1 inh)
CSc1ccc(CN2CCN(Cc3ccc([N+](=O)[O-])cc3)CC2)cc1	JMJD2A Tudor inconclusive, BAZ2B block 28µM, HP1b chromo inh inconclusive, G9a inh 32µM
CCOC(=O)c1ccc2c(c1)nc(SCC(=O)c1cc3ccccc3o1)n2CC	G9a inh 79µM (no result: L3MBTL1 inh)
O=C(CN1CCN(c2ccc(O)cc2)CC1)NC(c1ccccc1)c1ccccc1	JMJD2A Tudor 50µM, BAZ2B block inconclusive, HP1b chromo inh inconclusive, G9a inh 7.9µM, Sfp inh 10µM
CCN(CCO)Cc1csc2cc(C)ccc12	G9a inh inconclusive
CC(=O)NC(=S)NNC(=O)COc1ccc([N+](=O)[O-])cc1	G9a inh 8.9µM (no result: L3MBTL1 inh)
O=C(CCn1c(=O)c2cccn2c2cccnc21)N1CCN(c2ccc(F)cc2)CC1	BAZ2B block inconclusive (no result: L3MBTL1 inh, Sfp inh)
O=C(NNc1ccc(C2CCCCC2)cc1)C(O)(c1ccccc1)c1cccs1 (configuration not stated)	BAZ2B block 50µM
CC1=C(C#N)C(c2cn(-c3ccccc3)nc2-c2cccs2)C(C#N)=C(C)N1	none
CC(=O)n1nc(-c2ccco2)nc1SCc1ccccc1	G9a inh 45µM
CCn1c(C)c(C)c2cc(C(=O)NCc3ccc(OC)cc3OC)ccc21	JMJD2A Tudor inconclusive, BAZ2B block inconclusive, G9a inh inconclusive (no result: L3MBTL1 inh, Sfp inh)
COC(=O)C1=C(C)N(CCc2ccc(OC)c(OC)c2)C(=O)/C1=C\c1ccc(O)cc1	JMJD2A Tudor inconclusive, BAZ2B block inconclusive, G9a inh 10µM
C/C(N)=C(/C#N)C(=O)CSc1nnc(Nc2cccc(C)c2C)s1	BAZ2B block inconclusive, G9a inh inconclusive
CCn1c(C)cc(/C=C2/NC(=O)N(CC(=O)Nc3cccc(C)c3)C2=O)c1C	G9a inh 45µM
Cc1ccc(/C=C/C(=O)N2CCN(Cc3ccccc3)CC2)o1	BAZ2B block inconclusive, G9a inh 3.98µM
CCNC(=S)NNC(=O)c1cc(-c2cccc(OC)c2)nc2ccccc12	G9a inh 39.8µM
C=CCn1c(Sc2ncc([N+](=O)[O-])s2)n[nH]c1=O	G9a inh 11.2µM, Sfp inh 10µM
CSc1ccccc1NC(=S)N/N=C/c1cccn1Cc1ccc(F)cc1	JMJD2A Tudor 35µM, BAZ2B block 28µM, G9a inh 32µM (no result: L3MBTL1 inh)
Cc1ccc(N2C(=O)CC(NCC3CCCO3)C2=O)cc1 (configuration not stated)	none
